Experimental findings from PubChem BioAssay (EPA / NIEHS) are described below.

Where “and” joins values, the source holds several entries; their conditions need not be identical. Equal entries are not always repeated. More than one record can exist for a structure, and the calls need not agree. Calls of active or inactive are those of the source. How the source made its calls: active means hit-call score of the fitted dose curve at least 0.9, where 1 is the maximum; inactive means score below 0.9.

In general, AC50 refers to the midpoint of the concentration-response curve, whichever way the signal moves.

Read-out in test [1]: Macrophage colony-stimulating factor (MCSF), CSF1 (gene 1435)
The test can be described thus: BSK_hDFCGF_MCSF: BioMAP Diversity Plus: hDFCGF Assay for Macrophage colony-stimulating factor (MCSF) Biomarker Activity (AID 2283060). The settings on record: primary human foreskin fibroblasts; actives raise or lower the signal. In outline: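 Primary human foreskin fibroblasts dosed with chemical; 24 h later, M-CSF quantified by ELISA; curves fitted in both directions vs DMSO negative control.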

Test [2] in a line: BSK_hDFCGF_SRB: Viability Assessment in the BioMAP Diversity Plus: hDFCGF Assay (AID 2283061).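 Further: cells exposed to compound for 24 h before the read.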 The settings on record: primary human foreskin fibroblasts. In outline: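 Readout is SRB absorbance at 560 nm, reflecting total protein in parallel cultures of human foreskin fibroblasts harvested 24 h after chemical dosing. Activity was fitted bidirectionally relative to DMSO.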
Read-out in test [3]: TIMP metallopeptidase inhibitor 1 (TIMP1), TIMP1 (gene 7076)
The test can be described thus: BSK_hDFCGF_TIMP1: BioMAP Diversity Plus: hDFCGF Assay for TIMP metallopeptidase inhibitor 1 (TIMP1) Biomarker Activity (AID 2283062). The settings on record: primary human foreskin fibroblasts; actives raise or lower the signal. In outline:
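Human skin fibroblasts (primary), hDFCGF system; compound exposure 24 h; TIMP-1 by ELISA; bidirectional fit vs DMSO negative control; overt cytotoxicity by SRB in parallel wells.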

Read-out in test [4]: Monokine induced gamma interferon (MIG), CXCL9 (gene 4283)
The test can be described thus: BSK_hDFCGF_MIG: BioMAP Diversity Plus: hDFCGF Assay for Monokine induced gamma interferon (MIG) Biomarker Activity (AID 2283063). The settings on record: primary human foreskin fibroblasts; actives raise or lower the signal. In outline:
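Chemicals were added to primary human foreskin fibroblast cultures, which were sampled 24 h later. MIG levels were then quantified by ELISA and responses fitted in both directions relative to DMSO.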

Read-out in test [5]: Matrix Metallopeptidase 1 (MMP1), MMP1 (gene 4312)
Kind of test: BSK_hDFCGF_MMP1: BioMAP Diversity Plus: hDFCGF Assay for Matrix Metallopeptidase 1 (MMP1) Biomarker Activity (AID 2283064). The settings on record: primary human foreskin fibroblasts; actives raise or lower the signal. In outline:
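Primary human foreskin fibroblasts in the hDFCGF system were dosed with test chemical, and MMP1 was measured by ELISA 24 h later. Values come from bidirectional curve fitting against the DMSO baseline.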

Read-out in test [6]: Vascular cell adhesion molecule 1 (VCAM1), VCAM1 (gene 7412)
The test can be described thus: BSK_hDFCGF_VCAM1: BioMAP Diversity Plus: hDFCGF Assay for Vascular cell adhesion molecule 1 (VCAM1) Biomarker Activity (AID 2283065). The settings on record: primary human foreskin fibroblasts; actives raise or lower the signal. In outline:
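Human foreskin fibroblast primary cells, chemical exposure 24 h; VCAM-1 by ELISA; bidirectional fit, DMSO = negative control/baseline.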

Read-out in test [7]: Plasminogen activator inhibitor-1 (PAI1), SERPINE1 (gene 5054)
Kind of test: BSK_hDFCGF_PAI1: BioMAP Diversity Plus: hDFCGF Assay for Plasminogen activator inhibitor-1 (PAI1) Biomarker Activity (AID 2283066). The settings on record: primary human foreskin fibroblasts; actives raise or lower the signal. In outline:
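PAI-1 levels, determined by ELISA, served as the endpoint in human foreskin fibroblast cultures exposed to compound for 24 h, with DMSO as baseline.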

Read-out in test [8]: Intercellular Adhesion Molecule 1 (ICAM1), ICAM1 (gene 3383)
The test can be described thus: BSK_KF3CT_ICAM1: BioMAP Diversity Plus: KF3CT Assay for Intercellular Adhesion Molecule 1 (ICAM1) Biomarker Activity (AID 2283067). The settings on record: primary human keratinocytes with fibroblasts; actives raise or lower the signal. In outline:
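ICAM-1 levels are measured by ELISA 24 h after dosing a primary human co-culture of keratinocytes and foreskin fibroblasts. Activity in either direction is fitted relative to DMSO vehicle.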

Read-out in test [9]: Interferon-gamma inducible Protein 10 (IP10), CXCL10 (gene 3627)
The test can be described thus: BSK_KF3CT_IP10: BioMAP Diversity Plus: KF3CT Assay for Interferon-gamma inducible Protein 10 (IP10) Biomarker Activity (AID 2283068). The settings on record: primary human keratinocytes with fibroblasts; actives raise or lower the signal. In outline:
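ELISA read-out of IP-10 after 24 h chemical dosing of human skin primary co-culture (keratinocytes, foreskin fibroblasts). Gain or loss of signal relative to DMSO, bidirectional curve fit.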

The nature of test [10]: BSK_KF3CT_SRB: Viability Assessment in the BioMAP Diversity Plus: KF3CT Assay (AID 2283069).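 Further: total protein by sulforhodamine B staining as a cytotoxicity measure; read 24 h after compound addition.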 The settings on record: primary human keratinocytes with fibroblasts. In outline:
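Human primary keratinocyte plus foreskin fibroblast co-culture exposed to chemicals for 24 h. Total protein measured by 0.1% sulforhodamine B staining after 10% TCA fixation, read at 560 nm; bidirectional fitting versus DMSO baseline.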

Read-out in test [11]: Interleukin-1 alpha (IL1a), IL1A (gene 3552)
The test can be described thus: BSK_KF3CT_IL1a: BioMAP Diversity Plus: KF3CT Assay for Interleukin-1 alpha (IL1a) Biomarker Activity (AID 2283070). The settings on record: primary human keratinocytes with fibroblasts; actives raise or lower the signal. In outline: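 Human keratinocyte plus foreskin fibroblast primary co-culture, sampled 24 h after chemical dosing. IL-1a measured by ELISA; responses fitted bidirectionally against DMSO baseline (negative control), so gain or loss of signal both count.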

Read-out in test [12]: TIMP metallopeptidase inhibitor 2 (TIMP2), TIMP2 (gene 7077)
Kind of test: BSK_KF3CT_TIMP2: BioMAP Diversity Plus: KF3CT Assay for TIMP metallopeptidase inhibitor 2 (TIMP2) Biomarker Activity (AID 2283071). The settings on record: primary human keratinocytes with fibroblasts; actives raise or lower the signal. In outline: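 Keratinocyte–fibroblast co-culture, 24 h exposure; TIMP-2 ELISA, DMSO-normalised bidirectional fit. Parallel SRB (0.1%, TCA-fixed, 560 nm) total-protein staining gauges cytotoxicity.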

Read-out in test [13]: Matrix Metallopeptidase 9 (MMP9), MMP9 (gene 4318)
Kind of test: BSK_KF3CT_MMP9: BioMAP Diversity Plus: KF3CT Assay for Matrix Metallopeptidase 9 (MMP9) Biomarker Activity (AID 2283074).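 On AC50: MMP9 protein level quantified by ELISA in the co-culture.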 The settings on record: primary human keratinocytes with fibroblasts; actives raise or lower the signal. In outline:
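Keratinocyte plus foreskin fibroblast human primary skin co-culture was dosed with chemical and MMP-9 was quantified by ELISA 24 h later. Bidirectional curve fitting used DMSO as negative control and activity baseline.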

Read-out in test [14]: urokinase plasminogen activator (uPA), PLAU (gene 5328)
Kind of test: BSK_KF3CT_uPA: BioMAP Diversity Plus: KF3CT Assay for urokinase plasminogen activator (uPA) Biomarker Activity (AID 2283075). The settings on record: primary human keratinocytes with fibroblasts; actives raise or lower the signal. In outline: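 Human keratinocyte plus foreskin fibroblast primary co-culture exposed to chemical for 24 h. uPA levels were quantified by ELISA, and activity was fitted bidirectionally against a DMSO negative-control baseline.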

Read-out in another test: CD40, CD40 (gene 958)
The test can be described thus: BSK_LPS_CD40: BioMAP Diversity Plus: LPS Assay for CD40 Biomarker Activity (AID 2283076). The settings on record: primary human HUVEC with PBMC; actives raise or lower the signal. In outline: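 Cells were dosed, incubated 24 h, then assayed for CD40 by ELISA. Gain or loss of signal was analysed relative to DMSO controls. The culture paired human umbilical vein endothelium with peripheral blood mononuclear cells.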

Read-out in test [15]: E-selectin (Homo sapiens) (UniProt P16581)
The test can be described thus: BSK_LPS_Eselectin: BioMAP Diversity Plus: LPS Assay for Eselectin Biomarker Activity (AID 2283077). The settings on record: primary human HUVEC with PBMC; actives raise or lower the signal. In outline:
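Primary human vascular co-culture (endothelium plus PBMC) was dosed with chemical, then E-selectin quantified by ELISA at 24 h. Endpoint values derive from bidirectional curve fitting relative to DMSO.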

Read-out in test [16]: Interleukin-8 (IL8), CXCL8 (gene 3576)
Kind of test: BSK_LPS_IL8: BioMAP Diversity Plus: LPS Assay for Interleukin-8 (IL8) Biomarker Activity (AID 2283078). The settings on record: primary human HUVEC with PBMC; actives raise or lower the signal. In outline: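 Readout is IL-8 by ELISA, taken 24 h after compounds were added to LPS-stimulated endothelial/PBMC co-cultures. Both increases and decreases relative to DMSO control were scored through bidirectional fitting.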

Test [17] in a line: BSK_LPS_SRB: Viability Assessment in the BioMAP Diversity Plus: LPS Assay (AID 2283079).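 Further: total protein by sulforhodamine B absorbance as a cytotoxicity measure; measured one day after compound addition.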 The settings on record: primary human HUVEC with PBMC. In outline:
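Readout is SRB absorbance at 560 nm (0.1% stain, TCA-fixed parallel cultures) as a total-protein cytotoxicity measure. Cells: primary human umbilical vein endothelium plus peripheral blood mononuclear cells, 24 h after chemical exposure; DMSO served as baseline.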

Read-out in test [18]: Interleukin-1 alpha (IL1a), IL1A (gene 3552)
The test can be described thus: BSK_LPS_IL1a: BioMAP Diversity Plus: LPS Assay for Interleukin-1 alpha (IL1a) Biomarker Activity (AID 2283080). The settings on record: primary human HUVEC with PBMC; actives raise or lower the signal. In outline:
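ELISA read-out of IL-1 alpha from a human primary vascular co-culture (endothelium plus PBMC) under LPS, sampled 24 hours post-dosing. Activity was fitted in both directions relative to DMSO controls.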

Read-out in test [19]: C-C motif chemokine 2 (Homo sapiens) (UniProt P13500)
The test can be described thus: BSK_KF3CT_MCP1: BioMAP Diversity Plus: KF3CT Assay for Monocyte Chemoattractant Protein 1 (MCP1/CCL2) Biomarker Activity (AID 2283073). The settings on record: primary human keratinocytes with fibroblasts; actives raise or lower the signal. In outline: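 ELISA readout of MCP-1 after 24 h chemical dosing of a human skin primary co-culture of keratinocytes and foreskin fibroblasts. Activity was fitted in both directions against DMSO.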

Sequence of E-selectin (Homo sapiens) (P16581 whole entry, looked up): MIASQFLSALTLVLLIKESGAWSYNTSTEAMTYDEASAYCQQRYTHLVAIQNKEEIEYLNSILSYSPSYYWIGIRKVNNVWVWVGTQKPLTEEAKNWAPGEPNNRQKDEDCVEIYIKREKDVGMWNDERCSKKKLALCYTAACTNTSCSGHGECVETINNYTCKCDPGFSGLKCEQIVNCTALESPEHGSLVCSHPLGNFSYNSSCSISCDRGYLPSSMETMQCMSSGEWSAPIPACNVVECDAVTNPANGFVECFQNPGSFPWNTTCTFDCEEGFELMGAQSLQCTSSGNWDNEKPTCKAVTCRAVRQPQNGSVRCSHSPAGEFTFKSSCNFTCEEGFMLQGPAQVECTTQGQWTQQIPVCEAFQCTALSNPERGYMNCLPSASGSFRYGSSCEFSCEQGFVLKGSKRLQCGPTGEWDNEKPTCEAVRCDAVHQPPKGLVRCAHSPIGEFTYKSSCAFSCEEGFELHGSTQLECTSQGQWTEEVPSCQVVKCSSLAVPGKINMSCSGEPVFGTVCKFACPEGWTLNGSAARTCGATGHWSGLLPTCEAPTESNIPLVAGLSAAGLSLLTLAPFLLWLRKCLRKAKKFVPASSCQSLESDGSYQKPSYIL

`CC(C)CCCC(C)CCO` (stereo unspecified): the result in [1], in test [2], in test [3], in [4], in [5] and in test [6] was inactive. In addition, the outcome in test [7] was “inactive”; with CD40, CD40 (gene 958), “inactive”; in [15] it was “inactive”; in [16], “inactive”; in [17], “inactive”; in test [18], “inactive”. The half-maximal activity concentration (AC50) is 36.5 µM (active) in test [8]; 35.6 µM (active) in [9]; 34.4 µM (active) in test [10]; 34.4 µM (active) in [11]; 30.5 µM (active) in test [12]; 36.4 µM (active) in test [13]. Further, the AC50 in [14] was 36.1 µM (active).
As for `CO[Si](C)(CCC(F)(F)C(F)(F)C(F)(F)C(F)(F)C(F)(F)C(F)(F)F)OC`, the outcome in [1], in [2], in [3], in [4], in [5] and in [6] was inactive. Further, the result in test [7], in test [8], in [9], in test [10], in [11] and in [12] was inactive. Also, the outcome in test [13] is “inactive”; in test [14] it was “inactive”; with CD40, CD40 (gene 958) it was “inactive”; in test [15], “inactive”; in [16], “inactive”; in test [17], “inactive”. Moreover, the result in test [18] was inactive.
On to `FC(F)(F)C(F)(F)C(F)(F)C(F)(F)C(F)(F)C(F)(F)CC[Si](Cl)(Cl)Cl`, for which the outcome in [1], in [2], in test [3], in [4], in test [5] and in test [6] was inactive. Further, the outcome in test [7], in test [8], in test [9], in test [10], in test [11] and in [12] was inactive. The outcome is “inactive” in test [13]; “inactive” in test [14]; “inactive” in the test with CD40, CD40 (gene 958); “inactive” in test [15]; “inactive” in test [16]; “inactive” in test [17]. The result in test [18] was inactive.
Take `O=C(O)C(F)(F)C(F)(F)C(F)(F)OC(F)(C(F)(F)F)C(F)(F)F`: the outcome in test [1], in test [2], in test [3], in test [4], in test [5] and in test [6] was inactive. The result in [7], in test [8], in test [9], in [10], in test [11] and in [12] was inactive. For the same compound, the outcome in test [13] is “inactive”; in test [14], “inactive”; with CD40, CD40 (gene 958) it was “inactive”; in test [15], “inactive”; in test [17], “inactive”; in [18] it was “inactive”. Also, the AC50 in test [13] was 24.7 µM (active); in test [16], 7.64 µM (active) and 9.75 µM (active).
For the compound `OCC(O)CC(F)(F)C(F)(F)C(F)(F)C(F)(F)F` (stereo unspecified), the outcome in test [1], in test [2], in test [3], in test [4], in test [5] and in test [6] was inactive. The result in test [7], in test [8], in test [9], in test [10], in test [11] and in [12] was inactive. For the same compound, the outcome in [13] was “inactive”; in test [14] it was “inactive”; with CD40, CD40 (gene 958), “inactive”; in test [15], “inactive”; in test [16], “inactive”; in test [17] it was “inactive”. The result in [18] was inactive.
As to `O=C(O)C(F)(F)C(F)(F)C(F)(F)C(=O)O`, the result in [1], in test [3], in [4], in [5], in test [6] and in test [7] was inactive. Besides, the outcome in test [8], in test [9], in test [10], in test [11], in test [12] and in test [19] was inactive. For the same compound, the outcome in [13] is “inactive”; in test [14], “inactive”; with CD40, CD40 (gene 958), “inactive”; in test [15], “inactive”; in test [16] it was “inactive”; in [17], “inactive”. Moreover, the result in test [18] was inactive. In addition, in test [2], the half-maximal activity concentration (AC50) is 1.81 µM (active) and 19.7 µM (active).
